The text below walks through data of patent US20140271602, “NUCLEOTIDE-SPECIFIC RECOGNITION SEQUENCES FOR DESIGNER TAL EFFECTORS” (THE BROAD INSTITUTE INC., published 2014).

The target of the experiment is T1, TALE2-NN (CACNA1C site 2 activator) (Xanthomonas (engineered), UniProt P14727 SEQ:1-983).
T1 chain: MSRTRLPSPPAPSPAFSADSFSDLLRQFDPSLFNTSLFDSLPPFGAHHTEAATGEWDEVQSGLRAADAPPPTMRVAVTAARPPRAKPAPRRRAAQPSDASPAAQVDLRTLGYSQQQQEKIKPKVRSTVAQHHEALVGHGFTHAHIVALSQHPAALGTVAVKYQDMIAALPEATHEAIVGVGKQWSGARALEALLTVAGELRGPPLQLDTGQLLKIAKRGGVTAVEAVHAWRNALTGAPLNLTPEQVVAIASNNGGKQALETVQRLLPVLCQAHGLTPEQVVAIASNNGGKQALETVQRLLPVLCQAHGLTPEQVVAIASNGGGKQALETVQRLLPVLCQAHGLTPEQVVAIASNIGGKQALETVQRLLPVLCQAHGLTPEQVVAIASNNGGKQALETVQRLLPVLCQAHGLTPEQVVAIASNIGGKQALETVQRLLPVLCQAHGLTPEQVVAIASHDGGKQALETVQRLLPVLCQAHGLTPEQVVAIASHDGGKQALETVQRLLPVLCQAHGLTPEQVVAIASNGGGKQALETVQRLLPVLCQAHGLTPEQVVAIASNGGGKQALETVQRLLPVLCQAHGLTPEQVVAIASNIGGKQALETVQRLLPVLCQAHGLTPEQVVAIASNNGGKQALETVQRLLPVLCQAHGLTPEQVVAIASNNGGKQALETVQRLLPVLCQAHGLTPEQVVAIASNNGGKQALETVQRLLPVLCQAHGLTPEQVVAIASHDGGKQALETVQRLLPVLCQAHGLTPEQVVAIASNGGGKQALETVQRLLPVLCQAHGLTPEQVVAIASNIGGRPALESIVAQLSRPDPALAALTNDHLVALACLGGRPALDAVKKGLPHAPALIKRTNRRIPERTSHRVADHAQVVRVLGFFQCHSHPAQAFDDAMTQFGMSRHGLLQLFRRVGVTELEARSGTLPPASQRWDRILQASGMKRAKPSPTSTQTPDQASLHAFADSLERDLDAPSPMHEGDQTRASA
Nature of the experiment: cell_activity; luciferase reporter. The following applies: tags: VP64, 2A-GFP; dsDNA, one strand shown. On the procedure:
TALEs using NN, NK, NH, and HN as the G-targeting RVD were synthesized to target two distinct 18 bp target sites in the human CACNA1C locus. Changes in mRNA are measured using qRT-PCR as described previously. VP64, VP64 transcription activation domain. All results are collected from three independent experiments in HEK 293FT cells. Error bars indicate s.e.m.; n=3. FIG. 19(b) discloses SEQ ID NOS 63 and 62, respectively, in order of appearance.
To determine whether NH and HN are suitable replacements for NN as the G-specific RVD, specificity and activity strength of NN, NK, NH, and HN were directly compared. Two 18 bp targets within the CACNA1C locus in the human genome were chosen and four TALEs for each target were constructed, using NN, NK, NH, or HN as the G-targeting RVD (FIG. 19a). […] For each CACNA1C target site, four luciferase reporters were constructed: wild type genomic target, and wild type target with 2, 4, or all guanines mutated into adenines (FIG. 19a, G-to-A reporters), and compared the activity of each TALE using these reporters (FIG. 19a). […] Thus, focus was placed on the RVDs NN, NK, and NH in subsequent experiments to assess their usefulness in modulating transcription at endogenous human genome targets.
On the technique in general: A reporter such as luciferase makes a cellular process visible.
TAATAGACCTTAGGGCTA: the binding signal is 21.8 % reduction vs wild-type site.
